In PubChem BioAssay AID743415 (Broad Institute, 2014):
Entries with a potency or affinity are not part of this list.

assay: Shn3 transcript knock-down in Clone20 cells – cell-based, qPCR, cherry-pick, dose response (AID 743415); details: Shn3 mRNA qPCR, overnight; series mostly up to 35 µM; relative Shn3 expression (fraction): at the top concentration;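 active = compounds lowering Shn3 expression whose fitted half-maximal concentration is at most twice the top valid dose; inconclusive = flat partial decrease or an invalid curve fit; inactive = the rest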

Relative Shn3 expression (fraction), inactive:
CCCCOCCCNc1ncnc2c1[nH]c1ccccc12 1.63
Cc1ccc(NC(=O)c2ccc(Cl)c(N3C(=O)C=CC3=O)c2)cc1 7.39
Cc1ccccc1OCCOC(=O)c1cc(S(=O)(=O)N2CCCCC2)ccc1N1CCOCC1 1.2
c1ccc(-c2noc(-c3ccc4ccccc4c3)n2)nc1 0.683
CCCCNc1cc(C)nc(NCc2ccccc2)n1 3.52
CC(Sc1nc2ccccc2c(=O)n1C)C(=O)N(C)C1CCCCC1 (stereo unspecified) 1.25
COCCNc1nc(NCc2ccc(C(C)C)cc2)c2sccc2n1 1.75
COCOCCn1cc(CN2CCS(=O)(=O)N(Cc3ccc(-c4ccc(Cl)c(Cl)c4)cc3)C(C(C)C)C2=O)nn1 (stereo unspecified) 1.43
Cc1ccc(NC(=O)c2cc(S(=O)(=O)NCCC3=CCCCC3)ccc2F)cc1F 1.86
CC(C)(C)C(=O)Nc1cc2nn(-c3ccccc3)nc2cc1Cl 0.982
COc1ccc(OC)c(NC(=O)CN(Cc2ccc(F)cc2)C2CCCCC2)c1 1.71
CCN(CC)c1ccc(NC(=O)CN2C(=O)CSc3ncccc32)c(C)c1 1.24
CN(c1ccccc1)S(=O)(=O)c1cccc(NC(=O)CSc2nncs2)c1 1.14
Cc1cccc(NS(=O)(=O)c2ccc(C3CCCCC3)cc2)c1 2.21
Cc1nc2ccccc2cc1OCc1ccc(F)cc1 1.29
O=C(Nc1ccc(N2CCOCC2)cc1)c1ccc(Cl)c(S(=O)(=O)N2CCCC2)c1 1.52
COc1ccc(NS(=O)(=O)c2ccc(OC)c(N(C)S(=O)(=O)c3ccc(Cl)cc3)c2)cc1 1.23
COc1ccc(-c2cc(C(F)(F)F)nc(S(C)(=O)=O)n2)cc1 0
O=C(CSc1nnc(-c2cccnc2)s1)Nc1ccnc2ccccc12 0.959
O=C(COC(=O)c1n[nH]c2ccccc12)Nc1ccc(S(=O)(=O)N2CCCC2)cc1 1.75
O=C(Cn1cnc2ccccc21)Nc1cccc(S(=O)(=O)N2CCCC2)c1 0.958
CCOc1ccc(Cn2nnc(C(=O)Nc3cc(OC)cc(OC)c3)c2N)cc1 1.13
CN(CC(=O)Nc1ccccc1Cl)C(=O)c1cccc(S(=O)(=O)N2CCN(c3ccccc3)CC2)c1 1.95
CCOC(=O)C1CCCN(S(=O)(=O)c2ccc(S(=O)(=O)N3CCCC3)cc2)C1 (stereo unspecified) 0.904
CCn1c(CNC(=O)c2cc(OC)c(OC)c(OC)c2)cc2cc(C)ccc21 1.06
Cc1ccc2nc(NC(=O)C3CCN(S(=O)(=O)c4ccc5c(c4)oc(=O)n5C)CC3)sc2c1 1.28
O=C(Nc1nc(-c2ccccc2)cs1)C1CCCCN1S(=O)(=O)c1ccccc1 (stereo unspecified) 1.36
CCn1cc(CN(C)S(=O)(=O)c2ccc3ccccc3c2)c(C)n1 1.25
Nc1ncnc2c1c(-c1ccc(Oc3ccccc3)cc1)cn2C1CCCC1 0.905
Cn1c(=O)c2c(nc(NCc3ccco3)n2CCc2ccccc2)n(C)c1=O 1.31
O=C(Nc1ccc(Cl)cc1)c1cc(S(=O)(=O)N2CCOCC2)cs1 1.29
CC(C)CCOc1cccc(OCC(=O)Nc2ccncc2)c1 1.53
COc1ccccc1NC(=O)Cn1cc(C(=O)C2CC2)c2ccccc21 1.44
CC(=O)Nc1ccc(OCC(=O)Nc2ccc(Cl)c(S(=O)(=O)N3CCOCC3)c2)cc1 0.846
Cc1ccc2c(c1)nnn2C1CCN(S(=O)(=O)c2ccc(C(=O)N3C(C)CCCC3C)cc2)CC1 (stereo unspecified) 1.29
CCOC(=O)c1oc2ccc(S(=O)(=O)n3nc(-c4ccc(OC)cc4)cc3N)cc2c1C 1.18
